Assay results from PubChem BioAssay.
Activity calls are given as the source filed them.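 Rule for the calls, unless noted: active = compounds giving at least 50% inhibition in the cell-based MKP-3 phosphatase rescue imaging test; inactive = the rest.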

Tests used:
[1] = inhibitors of TNFa-induced NFkB p65 translocation, primary screen, imaging, HUVEC, MLSMR starter and 10KST1 sets (AID 438;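 active = inhibition above 20% together with a positive visual image hit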;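 note: compound added about 3h40 before a 20 min TNFalpha stimulation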;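 for inhibition: signal is the nuclear over cytoplasmic p65 intensity ratio per well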); details: HUVEC TNFa-induced p65 nuclear translocation; cell count: measured here: nuclei count (cytotoxicity indicator), at 2.08 µM; inhibition: at 2 µM, stronger effect = higher value, 0% TNFa-plus-vehicle, 100% no-TNFa wells
[2] = reduction of polyQ htt aggregates in cells – imaging, exon1htt(103Q)mCFP cells, high-content imaging, primary screen (AID 483;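 active = visual image review flags a hit and inhibition of aggregation exceeds 20%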;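 note: compound exposure lasted 3 days before fixation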;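 for nuclei count: percent of the per-plate median nuclei count of sample wells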); details: exon1htt(103Q)mCFP cell line, aggregate imaging, at 2 µM; inhibition of aggregation: stronger effect = higher value; nuclei count: measured here: cell count, toxicity
[3] = endothelial E-selectin expression blockers – imaging, HUVEC, immunofluorescence, MLSMR starter and 10KST1 sets, primary screen (AID 487;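 active = visually confirmed hit in the image check and inhibition above 20%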;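 for inhibition: signal is fraction of cell area covered by stained E-selectin grains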;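 for nuclei count: 100% = median nuclei count of all wells on the same plate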); details: HUVEC TNFalpha-induced E-selectin immunofluorescence imaging, at 2 µM; inhibition: stronger effect = higher value; nuclei count: measured here: cell number, toxicity
[4] = Primary imaging screen for DUSP6 inhibitors that restore phospho-Erk in transfected HeLa cells, chemical complementation (AID 609); details: HeLa MKP-3 transfected, phospho-Erk imaging KS statistic, at 10 µM, cells stimulated with TPA for 15 min;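 for inhibition: phospho-Erk level distribution per well compared with pooled transfected vehicle control wells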
[5] = biological target: Dual specificity protein phosphatase 6 (Homo sapiens) (UniProt Q16828); test: as above; details: HeLa MKP-3 transfected, phospho-Erk imaging KS statistic; at 10 µM; stronger effect = higher value; cells stimulated with TPA for 15 min
Sequence of Dual specificity protein phosphatase 6 (Homo sapiens) (Q16828 whole entry, looked up): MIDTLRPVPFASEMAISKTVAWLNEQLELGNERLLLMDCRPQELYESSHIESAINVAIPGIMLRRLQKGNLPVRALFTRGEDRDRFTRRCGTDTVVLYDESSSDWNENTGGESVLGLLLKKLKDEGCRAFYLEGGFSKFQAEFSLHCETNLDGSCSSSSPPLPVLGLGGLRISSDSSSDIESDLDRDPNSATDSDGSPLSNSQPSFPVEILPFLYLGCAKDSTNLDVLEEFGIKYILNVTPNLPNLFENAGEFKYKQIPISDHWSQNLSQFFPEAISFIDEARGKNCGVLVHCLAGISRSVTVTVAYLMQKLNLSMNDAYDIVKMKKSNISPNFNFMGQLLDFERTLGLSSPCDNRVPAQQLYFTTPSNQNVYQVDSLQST

[6] = biological target: Voltage-gated potassium channel subunit beta-2 (Rattus norvegicus) (UniProt P62483); test: inhibitors of rat Kvbeta2 reductase activity – biochemical, NADPH fluorescence, primary screen (AID 622;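 active = fluorescence slope higher than the sample average by over 3 SD, cut at about -0.22 in these data, passing the limit was not always enough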;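 note: slope of raw intensity against log time taken from 70 to 1610 s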); details: recombinant KvBeta, 4-cyanobenzaldehyde reduction, at 10 µM, stronger effect = higher value
Sequence of Voltage-gated potassium channel subunit beta-2 (Rattus norvegicus) (P62483 whole entry, looked up): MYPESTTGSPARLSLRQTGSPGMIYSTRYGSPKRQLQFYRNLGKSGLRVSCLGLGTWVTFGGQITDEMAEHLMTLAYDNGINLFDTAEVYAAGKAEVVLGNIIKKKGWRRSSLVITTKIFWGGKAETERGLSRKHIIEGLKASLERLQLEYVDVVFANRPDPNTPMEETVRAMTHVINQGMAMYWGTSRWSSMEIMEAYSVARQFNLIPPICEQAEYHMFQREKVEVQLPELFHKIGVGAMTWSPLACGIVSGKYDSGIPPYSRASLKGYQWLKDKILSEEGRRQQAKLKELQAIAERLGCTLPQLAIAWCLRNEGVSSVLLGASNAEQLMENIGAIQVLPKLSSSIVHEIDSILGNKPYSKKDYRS

[7] = biological target: Voltage-gated potassium channel subunit beta-2 (Rattus norvegicus) (UniProt P62483); test: enhancers of rat Kvbeta2 NADPH turnover – biochemical, NADPH fluorescence, primary screen (AID 623;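 active = NADPH fluorescence slope more negative than the mean of all samples by about 3 SD, 99.7% confidence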;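 note: fluorescence intensity change per second fitted from 20 to 320 s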); details: Recombinant KvBeta, NADPH fluorescence decrease slope, 10 min; at 10 µM; stronger effect = lower value
[8] = biological target: Muscarinic acetylcholine receptor M4 (Homo sapiens) (UniProt P08173); test: M4-linked GIRK flux change, two-sided – cell-based, HEK293 M4/GIRK, thallium flux, BTC-AM, M4 allosteric agonist project, primary screen (AID 625;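 active = fluorescence slope after compound addition differing from the mean of all tested samples at 99.7% confidence, mostly higher but some lower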;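 note: thallium influx through GIRK channels coupled to M4 in HEK293 cells with BTC-AM dye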); details: at 10 µM, actives lie on both sides
Sequence of Muscarinic acetylcholine receptor M4 (Homo sapiens) (P08173 whole entry, looked up): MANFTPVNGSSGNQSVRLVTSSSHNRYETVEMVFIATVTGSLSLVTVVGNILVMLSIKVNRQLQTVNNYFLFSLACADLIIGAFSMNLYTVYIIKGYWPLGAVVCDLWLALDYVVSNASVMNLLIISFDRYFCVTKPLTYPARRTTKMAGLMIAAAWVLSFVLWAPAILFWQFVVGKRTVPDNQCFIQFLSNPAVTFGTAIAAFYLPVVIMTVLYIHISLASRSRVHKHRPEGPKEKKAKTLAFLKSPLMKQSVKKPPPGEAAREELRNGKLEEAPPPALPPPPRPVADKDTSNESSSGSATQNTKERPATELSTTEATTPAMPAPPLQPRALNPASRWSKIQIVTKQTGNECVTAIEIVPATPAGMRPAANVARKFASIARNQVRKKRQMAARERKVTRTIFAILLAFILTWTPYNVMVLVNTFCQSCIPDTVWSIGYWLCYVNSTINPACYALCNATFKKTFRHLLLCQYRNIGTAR

[9] = inhibitors of larval lipid processing in zebrafish, primary screen, whole organism, PED6 fluorescence, gall bladder and intestine (AID 686;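 active = a full or partial loss of lipid-probe fluorescence in the fish gall bladder, intestine or both, judged by eye; inactive = no fluorescence loss, or compound toxic to the fish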;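 note: larvae 5 to 7 days old with five fish per well; signal comes from phospholipase A2 cleavage of quenched PED6 carried via bile; overnight exposure to compound and PED6 before scoring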); details: Zebrafish larvae PED6 lipid processing, fluorescence scoring; screened at 20 µM (by protocol)
[10] = loss of swimming-algae plug formation – whole organism, Chlamydomonas reinhardtii, WT vs cilia-less mutant, absorbance, 96-well, primary screen (AID 463189;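 active = inhibition at or above 50% relative to wild type and mutant plate controls; inactive = inhibition below 50%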;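 note: 0% = wild type cc124 cells in DMSO and 100% = ciliumless bld1 mutant cells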); details: Chlamydomonas reinhardtii gravitaxis, OD600 absorbance, 2 days; at 10 µM; stronger effect = higher value
[11] = blockers of RIG-like receptor reporter activation – cell-based, Sendai virus stimulus, luciferase, 10K MLSCN set, TLR/RLR signaling modifier project, primary screen (AID 602276;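 active = inhibition at or above 50% at 10 µM; inactive = inhibition below 50%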;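 note: firefly luciferase from ISG56 promoter only with Renilla not read in this screen; 0% = Sendai virus plus DMSO and 100% = medium plus DMSO without virus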); details: HEK293 RL24 IRF3 luciferase reporter, at 10 µM, stronger effect = higher value
[12] = TLR3 IRF3 reporter activation blockers – cell-based, poly I:C stimulus, luciferase, 10K MLSCN set, primary screen (AID 602277;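 active = inhibition of the reporter signal at or above 50%; inactive = inhibition below 50%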); details: HEK293-TLR3 RL24 IRF3 luciferase reporter, at 10 µM, stronger effect = higher value
[13] = measured here: cell density z-score
[14] = measured here: nuclear c-Myc green intensity z-score
[15] = measured here: nuclear pErk red intensity z-score, stronger effect = higher value

| Structure (SMILES) | cell count [1] | inhibition [1] | inhibition of aggregation [2] | nuclei count [2] [%] | inhibition [3] | nuclei count [3] [%] | z-score [4, 13] | z-score [4, 14] | z-score [4, 15] | inhibition [5] | fluorescence slope [6] | NADPH fluorescence slope [7] | fluorescence slope [8] | outcome [9] | inhibition [10] | inhibition [11] | inhibition [12] |
| --- | --- | --- | --- | --- | --- | --- | --- | --- | --- | --- | --- | --- | --- | --- | --- | --- | --- |
| O=C(OCCCN1CCCC1)C1(c2ccccc2)CCCC1 | 621 | 2.6% (inactive) | -0.8% (inactive) | 80.3 | 39.9% (inactive) | 126 | -0.268 | -0.108 | -0.136 | 1.04% (inactive) | -0.456 (inactive) | -5.5e-05 (inactive) | 0.00493 (inactive) | inactive | 91.8% (active) | -13.4% (inactive) | -17.4% (inactive) |
| N#C/C(C(=O)N1CCOCC1)=C1/SC(Cc2ccccc2)C(=O)N1c1ccccc1 (stereo not given) | 520 | -7.6% (inactive) | 18.9% (inactive) | 105 | 3.5% (inactive) | 112 | -1.65 | 1.02 | 0.783 | -2.09% (inactive) | -0.431 (inactive) | -3.8e-05 (inactive) | 0.00475 (inactive) | inactive | -6.43% (inactive) | 15.2% (inactive) | 24.9% (inactive) |
| CCOC(=O)C1(C(=O)OCC)C(c2ccccc2)CC(O)N1C(C)=O (stereo not given) | 820 | -8.8% (inactive) | -55.9% (inactive) | 103 | -65.8% (inactive) | 126 | -0.838 | 1.16 | -0.266 | 32.3% (inactive) | -0.351 (inactive) | -2.6e-05 (inactive) | 0.00504 (inactive) | inactive | 33.6% (inactive) | 15% (inactive) | 22.6% (inactive) |
| O=C(NCCN1CCCCC1)c1ccc(=O)oc1 | 586 | -3% (inactive) | -8.2% (inactive) | 90.9 | -0.3% (inactive) | 130 | 0.13 | 0.819 | -0.401 | 4.37% (inactive) | -0.482 (inactive) | -5.1e-05 (inactive) | 0.00918 (inactive) | inactive | -5.06% (inactive) | 3.93% (inactive) | 3.77% (inactive) |
| Cc1ccc(C(=O)/C=C/Nc2cccc(O)c2)cc1 | 368 | -4.7% (inactive) | -12% (inactive) | 106 | -0.2% (inactive) | 115 | -0.411 | -0.594 | 0.929 | -8.59% (inactive) | -0.467 (inactive) | -0.000129 (inactive) | 0.00389 (inactive) | inactive | 37.3% (inactive) | 5.62% (inactive) | -32.3% (inactive) |
| CCOC(=O)c1c(-c2cccs2)csc1NC(=O)CCCC(=O)O | 550 | -0.4% (inactive) | -5% (inactive) | 110 | -22.1% (inactive) | 106 | 0.00511 | -0.304 | -0.262 | -5.81% (inactive) | -0.427 (inactive) | -5.3e-05 (inactive) | 0.00466 (inactive) | inactive | 16.8% (inactive) | 15.6% (inactive) | 21.7% (inactive) |
| CCOC(=O)c1ccc(CC2S/C(=C(\C#N)C(C)=O)NC2=O)cc1 (stereo not given) | 508 | -6.4% (inactive) | -13.4% (inactive) | 100 | -87.6% (inactive) | 145 | 1.03 | -0.573 | 0.337 | 13.4% (inactive) | -0.384 (inactive) | -4.5e-05 (inactive) | 0.00533 (inactive) | inactive | 13.1% (inactive) | 6.73% (inactive) | -11.5% (inactive) |
| COc1ccc(C(=O)NCCCCCC(=O)O)cc1OC | 687 | -15.7% (inactive) | 12.2% (inactive) | 93 | -46.5% (inactive) | 119 | -0.456 | -0.271 | 0.551 | 18.9% (inactive) | -0.427 (inactive) | -3.8e-05 (inactive) | 0.00503 (inactive) | inactive | 32.7% (inactive) | 3.62% (inactive) | 12.3% (inactive) |
| CCCCc1nc(NCCNC(=O)c2ccco2)c(C#N)c2c1CSC(C)(C)C2 | 552 | -4.6% (inactive) | -1% (inactive) | 95.2 | -75.5% (inactive) | 122 | 0.34 | -0.704 | 0.0149 | 9.07% (inactive) | -0.478 (inactive) | -5.7e-05 (inactive) | 0.00431 (inactive) | inactive | 3.31% (inactive) | 1.84% (inactive) | 7.1% (inactive) |
| O=C(NCc1cccnc1)c1ccc(=O)oc1 | 649 | -2% (inactive) | -18.7% (inactive) | 103 | 43% (inactive) | 110 | -0.741 | 1.41 | -1.58 | 4.37% (inactive) | -0.496 (inactive) | -4.3e-05 (inactive) | 0.00411 (inactive) | inactive | 18.7% (inactive) | 10.2% (inactive) | 11.5% (inactive) |
